From PubChem BioAssay (NCI)
This is part of a sample that, as a whole, favours compounds with a hit. Of some 83,000 tested, about 20% had one in any assay.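 Growth was measured after 48 h exposure to one concentration of compound in 96-well plates. Values under 10 count as active.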 Unmarked numbers belong to inactive results. Calls of active or inactive are those of the source.

Test system: MCF7 breast
Experiment: NCI-60 one-dose screen, 48 h (100 = growth as untreated, 0 = no growth, -100 = all killed)
Conditions: 10 µM unless noted

Structure (SMILES) | growth
COc1ccc(C(=O)c2c(N)nc3n2CCCC3)cc1OC | 99%
O=C(CSc1ccc(Cl)cc1)Nc1ccc(-c2nc3ccccc3s2)c(Cl)c1 | 47.7%
O=C1C=CC(=O)N1CO | 104%
COc1ccc2[nH]c(C(=O)OCc3ccc4cccc(O)c4n3)cc2c1 | -39% (active)
COc1ccc(C(=O)C(C#N)c2cc(OC)c(OC)c(OC)c2)cc1 (stereo not drawn) | 99.6%
Nc1cc2nc3ccccc3oc-2cc1=O | 9.47% (active)
C=CCn1c(C)nc2cc(Nc3nc(N4CCOCC4)nc4nc[nH]c34)ccc21 | 86.5%
COc1cc2c(cc1OC)C(=O)C(Br)CC2 (stereo not drawn) | 40.9%
O=c1c2sc3ncc(Cl)cc3c2nnn1-c1cccc(Cl)c1 | 82.5%
CCCc1n(Cc2ccc3ccccc3c2)c2ccccc2[n+]1Cc1ccc2ccccc2c1 | -64.4% (active)
COc1cc(CN2CCO[C@H](COc3cccc(F)c3)C2)ccc1Cl | 26.7%
CCOC(=O)c1ccc(NC(=O)NC2=NCCS2)cc1 | 33.4%
O=C(OCc1ccc2c(Br)cc(Br)c(O)c2n1)c1cc2ccccc2[nH]1 | -35.5% (active)
O=C1c2ccccc2C2N1CCC1CCc3ccccc3N12 (stereo not drawn) | 96.4%
CCCCCCCCNC(C)C(O)c1ccc(SC(C)C)cc1 (stereo not drawn) | 54%
COc1cc(/C=C/C(=O)c2ccc(NC(=O)CSc3nnc(-c4ccc(Cl)cc4)n3-c3ccccc3)cc2)cc(OC)c1OC | 20.8%
O=C(c1ccccc1)N(CCCCl)C(=O)N(CCCCl)C(=O)c1ccccc1 | 119%
Cc1cc(C)cc(Nc2cc(C)nc3nc(C(F)(F)F)nn23)c1 | -11.7% (active)
Clc1ccc(Nc2ncnc3c2sc2ncccc23)c(Cl)c1 | 18.4%
Cc1ccc(Nc2nc(NCCO)c3ccccc3n2)cc1C | 24.4%

Structure (SMILES) | growth
COc1cc(NCCCCC(C)N)c2nccc(C)c2c1 (stereo not drawn) | 4.24% (active)
NC(=O)c1noc(C(=O)c2ccccc2)c1N | 97.3%
O=C(NO)c1ccc(NCc2csc3ccccc23)cc1 | 83%
CC1=NC(c2ccc(Cl)cc2)C2=C(N1)/C(=C/c1ccc(Cl)cc1)CCC2 (stereo not drawn) | 31.3%
COc1ccc(-c2nnc(SCC(=O)Nc3ccc(C(=O)/C=C/c4ccc(Cl)cc4)cc3)n2-c2ccccc2)cc1 | 95.3%
Oc1[nH]c2ccccc2c1/C=c1/ccc2c(c1)N=C(c1ccc(C(F)(F)F)cc1)N=2 | 37%
Fc1ccc(-c2nnc(N3CCOCC3)c3ccccc23)cc1 | 155%
COc1ccc2cc(-c3nc(C)c(C(C)=O)c(-c4ccc(C)cc4)n3)ccc2c1 | 88.3%
C/C(=N\OC(=O)Nc1cccc(Cl)c1)c1ccccc1 | 88.1%
Cc1ccc(O)c(Cc2ccccc2)c1 | 114%
Oc1c(C(c2ccc(F)cc2)N2CCCCC2)ccc2cncnc12 (stereo not drawn) | 6.3% (active)
COc1ccc2[nH]cc(C(c3ccc(Cl)cc3)N3CCCC3)c2c1 (stereo not drawn) | 89.3%
COc1cc2c(cc1C)NC(=O)/C2=C\c1c[nH]c2ccccc12 | 59.2%
C=CCn1c(SCC(=O)Nc2ccc(/C(C)=N\O)cc2)nnc1-c1cc(-c2ccc(Cl)cc2)nc2ccccc12 | 14%
COc1cccc2nc(Nc3cccc(NC(=O)c4cc(N5CCOCC5)cc(C(F)(F)F)c4)c3)ccc12 | 45.2%
Cc1ccc(CSCc2ccc(C(=O)NC3CC3)o2)cc1 | 25%
Cc1n(Cc2ccc3ccccc3n2)cc[n+]1Cc1ccc2ccccc2c1 | 4.65% (active)
Cc1ccc(S(=O)(=O)NC(CCC(=O)Nc2ccc(Cl)cc2)C(=O)Nc2ccc(Cl)cc2)cc1 (stereo not drawn) | 30%
O=C1Nc2ccccc2/C1=C/c1c[nH]c2ccccc12 | 63.2%

Test system: HCT-116 colon
Experiment: as above
Conditions: 10 µM unless noted

Structure (SMILES) | growth
COc1ccc(C(=O)c2c(N)nc3n2CCCC3)cc1OC | 91.9%
O=C(CSc1ccc(Cl)cc1)Nc1ccc(-c2nc3ccccc3s2)c(Cl)c1 | 19.7%
O=C1C=CC(=O)N1CO | 104%
COc1ccc2[nH]c(C(=O)OCc3ccc4cccc(O)c4n3)cc2c1 | -77.7% (active)
COc1ccc(C(=O)C(C#N)c2cc(OC)c(OC)c(OC)c2)cc1 (stereo not drawn) | 97.5%
Nc1cc2nc3ccccc3oc-2cc1=O | 45.1%
C=CCn1c(C)nc2cc(Nc3nc(N4CCOCC4)nc4nc[nH]c34)ccc21 | 91.4%
COc1cc2c(cc1OC)C(=O)C(Br)CC2 (stereo not drawn) | 7.03% (active)
O=c1c2sc3ncc(Cl)cc3c2nnn1-c1cccc(Cl)c1 | 31.3%
CCCc1n(Cc2ccc3ccccc3c2)c2ccccc2[n+]1Cc1ccc2ccccc2c1 | -91.2% (active)
COc1cc(CN2CCO[C@H](COc3cccc(F)c3)C2)ccc1Cl | 27.1%
CCOC(=O)c1ccc(NC(=O)NC2=NCCS2)cc1 | 93%
O=C(OCc1ccc2c(Br)cc(Br)c(O)c2n1)c1cc2ccccc2[nH]1 | -72.9% (active)
O=C1c2ccccc2C2N1CCC1CCc3ccccc3N12 (stereo not drawn) | 93.7%
CCCCCCCCNC(C)C(O)c1ccc(SC(C)C)cc1 (stereo not drawn) | -96.9% (active)
COc1cc(/C=C/C(=O)c2ccc(NC(=O)CSc3nnc(-c4ccc(Cl)cc4)n3-c3ccccc3)cc2)cc(OC)c1OC | 7.2% (active)
O=C(c1ccccc1)N(CCCCl)C(=O)N(CCCCl)C(=O)c1ccccc1 | 90.9%
Cc1cc(C)cc(Nc2cc(C)nc3nc(C(F)(F)F)nn23)c1 | 19.2%
Clc1ccc(Nc2ncnc3c2sc2ncccc23)c(Cl)c1 | 27.6%
Cc1ccc(Nc2nc(NCCO)c3ccccc3n2)cc1C | 16.5%

Structure (SMILES) | growth
COc1cc(NCCCCC(C)N)c2nccc(C)c2c1 (stereo not drawn) | 99.2%
NC(=O)c1noc(C(=O)c2ccccc2)c1N | 85.4%
O=C(NO)c1ccc(NCc2csc3ccccc23)cc1 | 34.4%
CC1=NC(c2ccc(Cl)cc2)C2=C(N1)/C(=C/c1ccc(Cl)cc1)CCC2 (stereo not drawn) | -39.9% (active)
COc1ccc(-c2nnc(SCC(=O)Nc3ccc(C(=O)/C=C/c4ccc(Cl)cc4)cc3)n2-c2ccccc2)cc1 | 76%
Oc1[nH]c2ccccc2c1/C=c1/ccc2c(c1)N=C(c1ccc(C(F)(F)F)cc1)N=2 | 39.5%
Fc1ccc(-c2nnc(N3CCOCC3)c3ccccc23)cc1 | 87.9%
COc1ccc2cc(-c3nc(C)c(C(C)=O)c(-c4ccc(C)cc4)n3)ccc2c1 | 86.3%
C/C(=N\OC(=O)Nc1cccc(Cl)c1)c1ccccc1 | 103%
Cc1ccc(O)c(Cc2ccccc2)c1 | 98%
Oc1c(C(c2ccc(F)cc2)N2CCCCC2)ccc2cncnc12 (stereo not drawn) | 11.1%
COc1ccc2[nH]cc(C(c3ccc(Cl)cc3)N3CCCC3)c2c1 (stereo not drawn) | 96.5%
COc1cc2c(cc1C)NC(=O)/C2=C\c1c[nH]c2ccccc12 | 78.5%
C=CCn1c(SCC(=O)Nc2ccc(/C(C)=N\O)cc2)nnc1-c1cc(-c2ccc(Cl)cc2)nc2ccccc12 | 19.5%
COc1cccc2nc(Nc3cccc(NC(=O)c4cc(N5CCOCC5)cc(C(F)(F)F)c4)c3)ccc12 | 41.9%
Cc1ccc(CSCc2ccc(C(=O)NC3CC3)o2)cc1 | 81.1%
Cc1n(Cc2ccc3ccccc3n2)cc[n+]1Cc1ccc2ccccc2c1 | 4.92% (active)
Cc1ccc(S(=O)(=O)NC(CCC(=O)Nc2ccc(Cl)cc2)C(=O)Nc2ccc(Cl)cc2)cc1 (stereo not drawn) | 23.8%
O=C1Nc2ccccc2/C1=C/c1c[nH]c2ccccc12 | 79.2%
